Measurements as given in PubChem BioAssay (NCI).
About 83,000 compounds went through this panel and 20% of them were active in at least one assay; those are over-represented in the sample as a whole.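 Testing used 96-well plates and a 48-hour single-concentration exposure. Example: -40 means 40% of the starting cells died.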 Calls of active or inactive are those of the source. The calls were made as follows: active = growth percent below 10; inactive = the rest.

How the values were obtained:
Test in all cases: NCI-60 one-dose screen, 48 h (100 = growth as untreated, 0 = no growth, -100 = all killed)
[1] = tested on: SK-MEL-2 melanoma; conditions: 10 µM unless noted
[2] = tested on: EKVX NSCLC; conditions: 10 µM unless noted
[3] = tested on: SN12C renal; conditions: 10 µM unless noted
[4] = tested on: UO-31 renal; conditions: 10 µM unless noted
[5] = tested on: TK-10 renal; conditions: 10 µM unless noted
[6] = tested on: CAKI-1 renal; conditions: 10 µM
[7] = tested on: A498 renal; conditions: 10 µM unless noted
[8] = tested on: CCRF-CEM leukemia; conditions: 10 µM unless noted
[9] = tested on: MOLT-4 leukemia; conditions: 10 µM unless noted
[10] = tested on: SR leukemia; conditions: 10 µM unless noted
[11] = tested on: RPMI-8226 leukemia; conditions: 10 µM unless noted
[12] = tested on: OVCAR-8 ovarian; conditions: 10 µM unless noted
[13] = tested on: OVCAR-4 ovarian; conditions: 10 µM unless noted
[14] = tested on: SK-OV-3 ovarian; conditions: 10 µM unless noted
[15] = tested on: OVCAR-3 ovarian; conditions: 10 µM unless noted
[16] = tested on: HS 578T breast; conditions: 10 µM unless noted
[17] = tested on: NCI/ADR-RES ovarian; conditions: 10 µM unless noted
[18] = tested on: IGROV1 ovarian; conditions: 10 µM unless noted
[19] = tested on: OVCAR-5 ovarian; conditions: 10 µM unless noted

Measured: growth

CC(C)NCC(O)COc1ccc(CC(N)=O)cc1 (stereo not drawn)
inactive: [1] 105% | [2] 101% | [3] 104% | [4] 83.5% | [5] 105% | [6] 94.1% | [7] 92.9% | [8] 100% | [9] 107% | [10] 102% | [11] 99.1% | [12] 96.8% | [13] 105% | [14] 103% | [15] 114% | [16] 104% | [17] 104%

CC(NCCC(c1ccccc1)c1ccccc1)c1ccccc1 (stereo not drawn)
active: [10] -35.6%
inactive: [1] 79% | [2] 44.1% | [3] 86.4% | [4] 32.6% | [5] 57.5% | [6] 42.3% | [7] 63.8% | [8] 48% | [9] 17.8% | [11] 26.3% | [12] 84.3% | [13] 64.9% | [14] 99.1% | [18] 55.6% | [15] 78.4% | [16] 82.8% | [17] 79.1%

CCOC(=O)c1noc2c1CCc1c-2cn(Cc2ccc(OC)cc2)c1-c1cc(OC)c(OC)c(OC)c1
active: [15] 3.47% | [16] 8.37%
inactive: [1] 35.4% | [2] 48.6% | [3] 44.7% | [4] 30.9% | [5] 68.8% | [7] 56.2% | [8] 15% | [9] 18.5% | [10] 17.8% | [11] 24.7% | [12] 32.6% | [19] 71.2% | [13] 63.2% | [14] 65.3% | [18] 33.2% | [17] 21.9%

COC(=O)Nc1nc2ccc(Sc3ccccc3)cc2[nH]1
active: [12] 9.03% | [15] -78.1% | [17] -30.1%
inactive: [1] 53% | [2] 57.1% | [3] 44.6% | [4] 34.6% | [5] 65.6% | [6] 39.1% | [7] 13.9% | [8] 10.7% | [9] 14.6% | [10] 14.5% | [11] 42.1% | [13] 49.4% | [14] 13.5% | [18] 30.4% | [16] 30.3%

CC(Cc1cccc(C(F)(F)F)c1)NCCOC(=O)c1ccccc1 (stereo not drawn)
inactive: [1] 113% | [2] 84.6% | [3] 99.8% | [4] 85.4% | [5] 129% | [6] 87.4% | [7] 107% | [8] 105% | [9] 96.1% | [10] 92.4% | [11] 116% | [12] 110% | [13] 110% | [14] 106% | [18] 105% | [15] 115% | [16] 101% | [17] 92.9%

O=C(COc1ccc(Cl)cc1)N1CCN(Cc2ccc3c(c2)OCO3)CC1
inactive: [1] 123% | [2] 85.9% | [3] 91% | [4] 61.5% | [5] 116% | [6] 76.6% | [7] 84.5% | [8] 97.4% | [9] 100% | [10] 97.8% | [11] 88.7% | [12] 91.8% | [13] 94.5% | [14] 93.5% | [18] 106% | [15] 99.2% | [16] 92.8% | [17] 92.6%

COc1ccc(-n2c(-c3ccc(NC(=O)CCCl)cc3)nnc2-c2cc(OC)c(OC)c(OC)c2)cc1
active: [9] 6.29% | [10] 6.09% | [15] 4.58%
inactive: [1] 48.3% | [2] 51.2% | [3] 72.3% | [4] 43.8% | [5] 70.2% | [7] 65.4% | [8] 16.8% | [11] 31% | [12] 49.2% | [19] 79.7% | [13] 54.1% | [14] 45.2% | [18] 42.4% | [16] 56% | [17] 55.9%

CC[C@@]1(O)C(=O)OCc2c1cc1n(c2=O)Cc2c-1nc1ccccc1c2/C=N/OC(C)(C)C
active: [1] -17.8% | [3] 5.56% | [4] -64.8% | [5] 1.26% | [7] -70.2% | [8] 4.16% | [9] -10.6% | [10] -6.28% | [11] -2.84% | [12] 3.32% | [14] -15.7% | [18] 8.28% | [15] -27.3% | [17] 1.09%
inactive: [2] 17% | [19] 10.5% | [13] 30.1% | [16] 33%

COc1ccc(Cn2cc(COc3ccc4c5ccnc(C)c5n(CCCc5ccccc5)c4c3)nn2)cc1
active: [10] -29% | [11] -3.72%
inactive: [1] 64.4% | [2] 101% | [3] 69.1% | [4] 70.5% | [5] 103% | [7] 88.8% | [8] 19.7% | [9] 38.4% | [12] 61.9% | [19] 111% | [13] 70.2% | [14] 95.3% | [18] 75.3% | [15] 76% | [16] 77.8% | [17] 67%

CN(C)CC/C=C1\c2ccccc2Sc2ccc(Cl)cc21
inactive: [1] 89.6% | [2] 78.6% | [3] 48% | [4] 41.3% | [5] 75.8% | [6] 52.7% | [7] 89.5% | [8] 59.4% | [9] 44.8% | [11] 72% | [12] 69.2% | [13] 69.9% | [14] 74.1% | [18] 53.8% | [15] 74.4% | [16] 65.6% | [17] 63.2%

Cl[C@@H]1CCO[C@H](c2cc3ccccc3c3ccccc23)C1
inactive: [1] 101% | [2] 90.8% | [3] 95.4% | [4] 89.2% | [5] 92.8% | [7] 77.2% | [8] 85.9% | [9] 98% | [10] 93.8% | [11] 83.3% | [12] 98.9% | [19] 91.5% | [13] 94.8% | [14] 97.2% | [18] 97.9% | [15] 108% | [16] 103% | [17] 103%

COc1cc(NS(=O)(=O)c2ccc(N)cc2)ncn1
inactive: [1] 160% | [2] 102% | [3] 93.8% | [4] 86.2% | [5] 130% | [6] 94.6% | [7] 106% | [8] 105% | [9] 99.6% | [10] 97.2% | [11] 109% | [12] 102% | [13] 114% | [14] 107% | [18] 118% | [15] 115% | [16] 105% | [17] 103%

CC1CCc2cc(F)cc3c(=O)c(C(=O)O)cn1c23 (stereo not drawn)
inactive: [1] 125% | [2] 91.4% | [3] 98.2% | [4] 78.5% | [5] 103% | [6] 81% | [7] 88.1% | [9] 97.3% | [10] 95.4% | [11] 105% | [12] 97.5% | [13] 111% | [14] 108% | [18] 109% | [15] 114% | [16] 103% | [17] 94.8%

CCOc1ccc(Cc2nccc3cc(OCC)c(OCC)cc23)cc1OCC
inactive: [1] 80.4% | [2] 42% | [3] 58.9% | [4] 37.5% | [5] 68.6% | [6] 48% | [7] 35.5% | [8] 58.7% | [9] 27.2% | [10] 26.7% | [11] 47.3% | [12] 69.1% | [13] 54.6% | [14] 87.2% | [18] 16.6% | [15] 75% | [16] 78.1% | [17] 65.3%

CCc1c(C)c2cc3nc(NCc4ccccc4)oc3c(C)c2oc1=O
inactive: [1] 83.6% | [2] 77.1% | [3] 73.5% | [4] 80.1% | [5] 77.6% | [7] 49.2% | [8] 79.6% | [9] 71.9% | [10] 73.5% | [11] 71.6% | [12] 62.5% | [19] 89.7% | [13] 33.9% | [14] 39.5% | [18] 76.2% | [15] 87% | [16] 67.1% | [17] 51.2%

COc1ccc(C[C@H](N)C(=O)N[C@@H]2[C@@H](CO)OC(n3cnc4c(N(C)C)ncnc43)[C@@H]2O)cc1 (stereo partly drawn)
inactive: [4] 16.2% | [6] 42.8% | [11] 12.5% | [16] 11.8% | [17] 93.4%
active: [1] -74.4% | [2] -47.2% | [3] -13.3% | [5] -75.7% | [7] -65.6% | [8] -3.9% | [9] -22.3% | [10] -37.7% | [12] -52.3% | [13] -32.9% | [14] -25.3% | [18] -42.3% | [15] -94.7%

COc1cc(NC(=O)C#Cc2ccccc2)c(OC)cc1Cl
active: [18] 4.48%
inactive: [1] 60.4% | [2] 62.7% | [3] 26.4% | [4] 40.4% | [5] 111% | [7] 100% | [8] 11.1% | [9] 22.4% | [10] 12.4% | [11] 10.8% | [12] 38.6% | [19] 79.4% | [13] 93.8% | [14] 97.8% | [15] 82.8% | [16] 79.8% | [17] 56.5%
